Sampled rows, rich in hits. Any-hit rate of the full collection: about 1.1%.
NPSR antagonist – qHTS Assay for Antagonists of the Neuropeptide S Receptor: cAMP Signal Transduction; Q6W5P4; CHO-NPSR cells, cAMP TR-FRET, antagonist mode; Potency, µM (series often up to 38.3 µM), for inactives: top-dose activity change, negative = inhibition, hits mostly inhibitors; 220,000 compounds, 1% hits; note: potency is the fitted concentration of half-maximal effect; % is set by controls: 0 for no effect and ±100 for the full control effect; nearly all actives have a fitted effect of over 50% in size
KinaseGlo FLuc – Counterscreen for Luciferase (Kinase-Glo TM) Inhibition. Luciferin 4-monooxygenase (Photuris pensylvanica), Q27757. Potency, µM (titrated, usually from 38.3 µM), for inactives: top-dose activity change, negative = inhibition, hits mostly inhibitors. Kinase-Glo luciferase, ATP luminescence, 8 min. 200,000 compounds, 0.28% hits; note: potency is the fitted concentration of half-maximal effect; % is set by controls: 0 for no effect and ±100 for the full control effect; nearly all actives have a fitted effect of over 60% in size
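Compound is pinned into ATP-containing buffer (10 uM ATP, imidazole pH 7.2, 7 mM MgCl2). Kinase-Glo luciferase reagent is then added. Light output is recorded following an 8-min room-temperature incubation.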
IMPase Li inh – qHTS Assay for Identifying the Cell-Membrane Permeable IMPase Inhibitors: Potentiation with Lithium; CHO-M1 cells, IP1 TR-FRET (IP-One), carbachol + lithium; 210,000 compounds, 0.35% hits; AID 1457, 2008; Potency, µM (series often up to 59.4 µM), for the others: at the top dose activity, negative = IMPase inhibition, usual class: inhibitors;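 note: IP1 builds up when IMPase is blocked and the TR-FRET signal falls; potency is the fitted concentration of half-maximal effect; plate controls were basal vehicle for no effect and high inhibitor control for full effect; nearly all actives have a fitted effect of over 50% in size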
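IP1 accumulation measured by competitive TR-FRET in lysed CHO-M1 cells after 30 min compound exposure at 37C, with a small lithium addition to potentiate weak responses. Hill-equation AC50 from ratio and donor-channel data.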
ERK EGF block – qHTS Assay for Inhibitors of the ERK Signaling Pathway using a Homogeneous Screening Assay; Stimulation with EGF; Potency, µM (highest dose often 11.5 µM), for the others: at the top dose activity change, negative = inhibition, actives largely listed as inhibitors; 130,000 compounds, 0.41% hits; HEK293-V1b, EGF-stimulated phospho-ERK AlphaScreen;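 note: potency is the fitted concentration of half-maximal effect; plate controls were stimulated vehicle wells for no effect and unstimulated vehicle basal for full effect; nearly all actives have a fitted effect of over 55% in size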
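HEK293 cells stably expressing V1b receptor, serum-reduced (1% FBS) overnight, got compound for 30 min at 37C, then 25 nM EGF for 5 min. Lysate phospho-ERK read by AlphaScreen SureFire; AC50 from Hill fits.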
ERK pERK EGF – Confirmation Concentration-Response Assay for Inhibitors of the ERK Signaling Pathway using a Homogeneous Screening Assay; Stimulation with EGF | 60 compounds, 60% hits | Potency, µM (top dose mostly 57.5 µM), inactives show top-dose activity change, negative = inhibition, most hits filed as inhibitors | HEK293 EGF-stimulated ERK phosphorylation, AlphaScreen | shares compounds with ERK EGF block
c-Raf inh – Assay for Inhibitors of the ERK Signaling Pathway using a Homogeneous Screening Assay: c-Raf Inhibition | shares compounds with ERK EGF block | c-Raf kinase inhibition, homogeneous biochemical assay | activity change, negative = inhibition, % at 76.9 µM | 70 tested, under 10 active | AID 1728, 2009
MEK1 kinase inh – Assay for Inhibitors of the ERK Signaling Pathway using a Homogeneous Screening Assay: MEK Inhibition. shares compounds with ERK EGF block. homogeneous MEK kinase activity assay, ERK pathway. Potency, µM (highest dose often 76.9 µM), for the others: at the top dose activity change, negative = inhibition, usual class: inhibitors. 70 tested, under 10 active. AID 1732, 2009
Target sequence (Q02750 whole entry, looked up): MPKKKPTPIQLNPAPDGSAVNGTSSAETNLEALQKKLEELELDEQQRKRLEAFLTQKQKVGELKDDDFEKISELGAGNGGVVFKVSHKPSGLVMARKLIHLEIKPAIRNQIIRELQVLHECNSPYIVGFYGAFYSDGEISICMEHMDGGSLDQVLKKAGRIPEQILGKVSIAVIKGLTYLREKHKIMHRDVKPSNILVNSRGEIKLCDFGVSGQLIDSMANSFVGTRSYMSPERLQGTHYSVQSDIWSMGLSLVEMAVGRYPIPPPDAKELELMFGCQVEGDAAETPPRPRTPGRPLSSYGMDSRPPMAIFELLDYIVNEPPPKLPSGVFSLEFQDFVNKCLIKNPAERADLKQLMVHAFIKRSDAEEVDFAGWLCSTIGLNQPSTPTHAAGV
* marks the source's active call; other numbers are inactive results; [ ] = dose if it differs, or a comment. Calls come from the whole dose curve; as a rule, active = well fitted curve in the direction sought with a large enough effect; inconclusive = small, poorly fitted or top-dose-only effect, or another doubt; inactive = no such curve, though single readings can be large; an effect the other way counts as inactive or inconclusive.

For COc1ccc(-c2nc3cnc(N(C)C)nc3n(CCc3ccccc3)c2=O)cc1 the results were KinaseGlo FLuc -6.4%, IMPase Li inh -8.0%, ERK EGF block inconclusive, ERK pERK EGF inconclusive, c-Raf inh 1.4 and MEK1 kinase inh -4.1%.
Cc1ccc(Nc2ncnc3sc(C)c(C)c23)cc1 was read as NPSR antagonist 0.8%[46.1 µM], KinaseGlo FLuc -3.0%, IMPase Li inh 4.1%, ERK EGF block 8.91µM*, ERK pERK EGF 11.2µM*, c-Raf inh inconclusive and MEK1 kinase inh -18.1%.
Cn1c(=O)cc(Nc2ccccc2)c2c(=O)n(-c3ccccc3)c(=O)n(-c3ccccc3)c21 was read as NPSR antagonist 43.3%, ERK EGF block 5.01µM*, ERK pERK EGF 10µM*, c-Raf inh -4.7 and MEK1 kinase inh -15.3%.
`C[C@@]12CC(=O)[C@@H]3[C@@H](CCC4=CC(=O)CC[C@]43C)[C@@H]1CC=C2CC(=O)O` gave KinaseGlo FLuc -5.8%[7.66 µM] and IMPase Li inh -11.9%.
N#CC(C#N)=C1C=CC=CN1/C(=C\c1ccco1)C(=O)c1ccc(Cl)cc1 was read as NPSR antagonist inconclusive, KinaseGlo FLuc 2.9%, IMPase Li inh 22.2%, ERK EGF block 10µM*, ERK pERK EGF inconclusive, c-Raf inh -14.6 and MEK1 kinase inh -18.8%.
O=c1cc(-c2ccc(O)cc2)oc2cc(O)ccc12 was read as KinaseGlo FLuc -17.0%, IMPase Li inh -26.9% and ERK EGF block -6.5%.
Screening O=C(O)c1cc(N/N=C/c2ccc3c(c2)OCO3)ccc1Cl returned NPSR antagonist 6.6%, KinaseGlo FLuc -2.0%, IMPase Li inh 2.9% and ERK EGF block -5.4%.
Screening Cc1cccc(CNc2ncnc3ccc(-c4cccc(NS(C)(=O)=O)c4)cc23)c1 returned KinaseGlo FLuc -7.3%, IMPase Li inh 19.0%, ERK EGF block 6.31µM*, ERK pERK EGF 11.2µM*, c-Raf inh inconclusive and MEK1 kinase inh 0.6%.
`COc1ccc(N=C2C(=Nc3ccc(OC)cc3)N(c3ccc(OC)cc3)C(=S)N2c2ccccc2)cc1` gave NPSR antagonist -3.1%[46.1 µM], KinaseGlo FLuc 14.0%, IMPase Li inh 15.3%[38.3 µM], ERK pERK EGF 8.91µM*, c-Raf inh -5.5 and MEK1 kinase inh -9.5%.
O=C(O)c1ccccc1NS(=O)(=O)c1ccccc1F was read as KinaseGlo FLuc -3.2%.
Screening Cc1sc2ncnc(Sc3nnnn3-c3ccc(Cl)cc3)c2c1C returned NPSR antagonist inconclusive, KinaseGlo FLuc 1.5%, IMPase Li inh inconclusive, ERK pERK EGF -3.1%, c-Raf inh -12.3 and MEK1 kinase inh 3.4%.
`CC1=NOC(=O)/C1=C\c1ccc(-c2cc(Cl)ccc2Cl)o1` gave NPSR antagonist 10µM*, KinaseGlo FLuc 10.7% and IMPase Li inh inconclusive.
Screening c1ccc(Nc2ncnc3ccc(-c4cccnc4)cc23)cc1 returned KinaseGlo FLuc -0.9%, IMPase Li inh 9.9%, ERK EGF block 2.51µM*, ERK pERK EGF 3.55µM*, c-Raf inh inconclusive and MEK1 kinase inh 0.5%.
For Fc1cccc(Nc2ncnc3sc4c(c23)CCC4)c1 the results were NPSR antagonist 8.0%, KinaseGlo FLuc 2.9%, IMPase Li inh 3.7%, ERK EGF block 3.16µM*, ERK pERK EGF 10µM*, c-Raf inh inconclusive and MEK1 kinase inh 7.9%.
Cc1nn(-c2ccc3ccccc3c2)c(=O)c2ccccc12 was read as NPSR antagonist 41.1%, KinaseGlo FLuc -9.5%, IMPase Li inh 10.2% and ERK EGF block 0.3%.
For Nc1nc(NCC2CCC(CNS(=O)(=O)c3cccc4ccccc34)CC2)nc2ccccc12 (centres undefined) the results were KinaseGlo FLuc -0.1%[39.9 µM] and IMPase Li inh 19.1%.
Screening CC(C)C[C@@H](N)C(=O)O returned IMPase Li inh -4.6%.
CCCN1C(=O)/C(=C\C=C2\N(CC)c3ccccc3C2(C)C)SC1=S was read as NPSR antagonist inconclusive, KinaseGlo FLuc -14.6%, IMPase Li inh 0.8% and ERK EGF block inconclusive.
For CC(=O)O[C@]1(C(C)=O)CC[C@H]2[C@@H]3C=C(Cl)C4=CC(=O)CC[C@]4(C)[C@H]3CC[C@@]21C the results were NPSR antagonist 5.01µM*, KinaseGlo FLuc 2.0%, IMPase Li inh -4.7% and ERK EGF block inconclusive.
Screening C=C[C@]1(C)CC(=O)[C@@]2(O)[C@@]3(C)C(O)CCC(C)(C)C3C(O)C(OC(C)=O)[C@@]2(C)O1 (some centres undefined) returned KinaseGlo FLuc -0.8%, IMPase Li inh -2.0%, ERK EGF block inconclusive, ERK pERK EGF -16.1%, c-Raf inh -3.8 and MEK1 kinase inh -18.8%.
COc1cccc(-c2ccc(C#N)c(SCC(=O)NCCc3cccc(Cl)c3)n2)c1 was read as NPSR antagonist -5.3%[46.1 µM], KinaseGlo FLuc -1.0% and IMPase Li inh 11.2µM*.
Cc1ccc(-c2cc(-c3ccccc3)[nH]c(=S)c2C#N)cc1 was read as NPSR antagonist -4.4%[46.1 µM], KinaseGlo FLuc 2.9% and IMPase Li inh inconclusive.
For N#C/C(=C(/N)Sc1ccc(N)cc1)c1ccccc1C(F)(F)F the results were KinaseGlo FLuc 1.8%, IMPase Li inh -1.7%, ERK EGF block 0.891µM*, c-Raf inh 11.6 and MEK1 kinase inh -15.6%.
Screening CC(C)CCCC(C)C1CCC2C3CC[C@H]4CC(=O)CC[C@@]4(C)C3CC[C@@]12C (some centres undefined) returned KinaseGlo FLuc -0.2%, IMPase Li inh -6.4% and ERK EGF block 22.4%.
Screening CCCc1ccc(Oc2cn[nH]c2-c2ccc(O)c(C)c2O)cc1 returned NPSR antagonist 10µM*, KinaseGlo FLuc -2.2% and IMPase Li inh 27.6%[38.3 µM].
BrC(c1cccc2ccccc12)c1cccc2ccccc12 was read as KinaseGlo FLuc -2.2%[7.66 µM] and IMPase Li inh 20.0%.
Screening CCOCC(=O)Nc1nc2ccc(OCC)cc2s1 returned NPSR antagonist -16.2%[46.1 µM], KinaseGlo FLuc -21.4% and IMPase Li inh 28.2%[38.3 µM].
`N#CC(=C(/N)Sc1ccccc1N)/C(C#N)=C(/N)Sc1ccccc1N` gave KinaseGlo FLuc 1.0%, IMPase Li inh 18.2%, ERK EGF block 0.891µM* and c-Raf inh -2.5.
O=c1cc(-c2ccc(O)cc2)oc2cccc(O)c12 was read as KinaseGlo FLuc -6.2%, IMPase Li inh 23.3%, ERK EGF block -3.9%, ERK pERK EGF -12.1%, c-Raf inh inconclusive and MEK1 kinase inh -6.1%.
Screening CCOc1ccc2nc(/N=C/c3c(C)[nH]n(-c4ccc(C)cc4)c3=O)sc2c1 returned NPSR antagonist -10.9%, KinaseGlo FLuc 7.94µM*, IMPase Li inh 12.6% and ERK EGF block -0.5%.
For COC(=O)c1ccccc1NC1=C/C(=N\S(=O)(=O)c2cccs2)c2ccccc2C1=O the results were NPSR antagonist -2.6%[46.1 µM], KinaseGlo FLuc inconclusive and IMPase Li inh 46.0%[38.3 µM].

From PubChem
